In ChEMBL document CHEMBL3988442, “University of Dundee, Small-Polar-MMV Screening Library” (2021):

Biological target: T1, Aspartate--tRNA(Asp/Asn) ligase (Mycobacterium tuberculosis (strain ATCC 25618 / H37Rv)) (UniProt P9WFW3)
T1 sequence (whole entry): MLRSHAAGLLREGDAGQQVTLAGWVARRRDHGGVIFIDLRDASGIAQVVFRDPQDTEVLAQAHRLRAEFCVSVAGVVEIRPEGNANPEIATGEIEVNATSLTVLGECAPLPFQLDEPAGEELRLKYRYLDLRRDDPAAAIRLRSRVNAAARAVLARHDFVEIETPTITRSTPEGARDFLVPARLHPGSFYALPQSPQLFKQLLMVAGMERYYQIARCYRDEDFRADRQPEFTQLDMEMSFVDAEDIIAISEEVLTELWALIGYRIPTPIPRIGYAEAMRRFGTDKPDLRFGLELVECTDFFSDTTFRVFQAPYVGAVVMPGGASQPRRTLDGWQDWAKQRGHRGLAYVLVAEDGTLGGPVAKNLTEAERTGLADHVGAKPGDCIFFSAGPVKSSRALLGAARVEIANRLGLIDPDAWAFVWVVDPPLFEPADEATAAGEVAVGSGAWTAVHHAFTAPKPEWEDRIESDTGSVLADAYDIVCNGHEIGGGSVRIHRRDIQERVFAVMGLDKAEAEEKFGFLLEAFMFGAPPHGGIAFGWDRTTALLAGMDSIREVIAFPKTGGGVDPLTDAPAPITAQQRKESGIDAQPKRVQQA
Assay: Assay for Asp RNA synthetase-1 from Mycobacterium tuberculosis
Assay type: functional
Design: scale not given: in the data most compounds retested in dose-response had high values
Details: 30 µM

| Structure (SMILES) | Percent Effect [%] |
| --- | --- |
| Cc1nc(C)n(CC2CN(Cc3cccc(C#N)c3)CCO2)n1 (stereo not given) | 3.11 |
| COc1ccc(CC(=O)N(C)Cc2nnc3ccccn23)cc1 | 2.36 |
| Cc1cn2nc(N3CCCC3CC(C)(C)C)sc2n1 (stereo not given) | 1.06 |
| O=c1[nH]c(CCN2CCCC(Cn3cncn3)C2)nc2ccccc12 (stereo not given) | -3.23 |
| Cc1noc(C2CCN(C(=O)CCc3nccs3)CC2)n1 | -2.48 |
| Cc1n[nH]cc1CNc1ccc2c(c1)CN(C(=O)OC(C)(C)C)CC2 | 2.29 |
| O=C(Nc1ccccn1)N(CCO)Cc1ccsc1 | -3.79 |
| NC(=O)c1ccc2c(c1)nc1n2CCN(Cc2ccco2)C1 | 6.41 |
| Cc1ccc(OC2(C(=O)O)CCN(C(=O)c3ccc(F)cc3)CC2)cn1 | -4.69 |
| COc1cccc(CN2CCC(c3nccn3C(C)C)CC2)c1 | 1.9 |
| CCOc1ccccc1C(=O)NS(=O)(=O)c1ccc2c(c1)OCCCO2 | -0.534 |
| COCCNC(=O)[C@@H]1CC[C@@H]2[C@@H](CCN2Cc2cnn(C)c2)O1 | 2.71 |
| CN(c1ccc(F)c(F)c1)S(=O)(=O)c1cc(C(=O)O)cs1 | 1.3 |
| O=C(C1CCS(=O)(=O)C1)N1CCN(c2cnccn2)CC1 (stereo not given) | 0.204 |
| O=C1N(c2ccccc2)Cc2nc(=O)[nH]n21 | -0.29 |
| CCN1CC2(CCNCC2)COc2ccccc2S1(=O)=O | -1.28 |
| COc1ccc2nnc(CCCC(=O)NCCC3=CCCCC3)n2n1 | 0.319 |
| CC(=O)NCCc1cc(N2CCN(C(C)=O)CC2)nc(C2CC2)n1 | -3.2 |
| Cc1cnn(CCNCC(O)COc2ccc(Cl)cc2)c1 (stereo not given) | -2.57 |
| CCn1ccnc1CN1CCN(CC(=O)NC(=O)NC2CC2)CC1 | -2.79 |
